Assay results: the supplement of paper PMC11417369
± gives the standard deviation of the averaged measurements. In all, about 25,000 sequences were measured (“ln(normalized median fluorescence intensity)”: median about 8.6, highest 2% from about 10 on). The entries come from a sample that favours the highest values as a whole.

What follows are sequences tested on PfAP2-EXP AP2 domain (GST-tagged) (assay: gcPBM binding intensity (ln(normalized median fluorescence intensity)); higher = stronger DNA binding).
Outline: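 Probes on an Agilent 4 × 180k array were primer-extended, double-stranded and 36 bp long, taken from intergenic genomic regions, with negative controls added. GST-tagged P. falciparum DNA-binding domains from E. coli, about 25 μg on average, were applied to the array for 1 h in 1× PBS containing 1% milk, 0.2 mg/ml BSA, 0.5% salmon testes DNA and 0.03% Triton X-100. Binding intensity, obtained after Alexa488 anti-GST antibody detection and a 488 nm scan, is the highest Masliner-normalised natural-log median intensity across replicate spots of either probe orientation.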

Point of comparison: “ATGTGTGTATTTTATAGTACAGTTACAAGCATTTTT [XGTACX_site6351]”, “gcPBM binding intensity (ln)” value 8.57 ± 0.35. Against it:
- TCCTTAAAAATCTAAAAAGAAAAAAACATATATTTT [GTGCAC_negctrl_site123] — within error, 8.04 ± 0.45
- ATAATATATATATATAGTACATATATATAATATTCT [XGTACX_site2445] — within error, 8.2 ± 0.24
- TTTCTTATATTATATAAATATATAGATGTTAATGGT [CACACA_negctrl_site706] — within error, 8.38 ± 0.47
- TATTATTGTTGTTCATGTACACACTATAATAAAAGC [XGTACX_site8957] — within error, 8.64 ± 0.4
- CAAAATTGACATGACGCACACAAGTGTAGATATTTT [CACACA_site1250] — the same, 8.57 ± 0.4
- ATATAAATATAAATATATATGTATAAATATAAATAT [CACACA_negctrl_site247] — within error, 8.25 ± 0.47
- GATTATATTATATATTAAATATAAATATGTATTATA [TGCATGCA_negctrl_site66] — within error, 8.04 ± 0.42
- ATTATATATGTATAAATATGCTATATATATATATAT [GTGCAC_negctrl_site430] — higher, 10.3 ± 0.17
- ATATTTTATACTTGCACACAAAATATATTAAAATGG [CACACA_site5139] — within error, 8.47 ± 0.4
- CTTCCTTAGGAATGTACACACATATATAATATGTTG [CACACA_site461] — within error, 8.53 ± 0.4
- CATTATTATTAACATACACACGTGTTAAATACACCC [CACACA_site6118] — within error, 8.91 ± 0.6
- TTCATTATTATTAACATACACACGTGTTATATACAC [CACACA_site4112] — within error, 8.66 ± 0.41
- CATTATTATTAACATACACACGTGTTATATACCCCC [CACACA_site9365] — higher, 10.2 ± 0.41
- TTTTTTTTTTTTTTTTTTTTTTTTTTTTTTTGGGGG [CACACA_negctrl_site1570] — within error, 9.13 ± 0.49
- GGTTGTATAAGTTTTTGTACATATATATATATATAT [XGTACX_site7487] — higher, 10.2 ± 0.49
- TAAGTTTTGTTCTTTTGTACATATAAGTATAGATCG [XGTACX_site4735] — within error, 8.48 ± 0.33
- TTTTTTTTTTTTTTTTGTACATATACATATATATAT [XGTACX_site1981] — higher, 9.3 ± 0.11
- AATAAATACACATACACACACGACGCTAGTATATGT [CACACA_site6627] — within error, 8.29 ± 0.4
- TTTTTTTTTAGAAAAACATGCATGTCCTAAAAATAA [TGCATGCA_site684] — within error, 8.89 ± 0.27
- TATATATATATATATACACACTTGTGCAGAATATTA [CACACA_site5257] — higher, 10 ± 0.55
- TATAAATAGATATATACACACTTGTGCAGAATATTA [CACACA_site7112] — within error, 8.63 ± 0.25
- TATATATATATATATATACACACTTGTGCAGAATAT [CACACA_site2216] — higher, 10.2 ± 0.41
- CCTACAATTCGTAATACACACACATATATATATATA [CACACA_site9251] — higher, 10.2 ± 0.16
- ATTATATATACATATACACACATACGTACATACATA [CACACA_site9194] — within error, 8.8 ± 0.4
- TACAATTCGTAATACACACACATATAAATAAATATT [CACACA_site7720] — within error, 8.44 ± 0.38
- ATACATATATAAATACGTACATATATAATTATATAT [XGTACX_site8178] — within error, 8.55 ± 0.3
- ACATTTTTTTCATATCGTACATATTATAATATTTTC [XGTACX_site6524] — within error, 8.9 ± 0.39
- TAATATTCAATTATACGTACACATATATATATATAT [XGTACX_site4245] — higher, 10.2 ± 0.2
- TACAATTCGTAATACACACACATATATATATATATT [CACACA_site3751] — within error, 8.62 ± 0.36
- TTATTCATACAATATCGTACATATATATATATATAT [XGTACX_site1185] — higher, 10.2 ± 0.33
- TAAAAAATATACATTCGTACATATATATTATATATA [XGTACX_site7918] — within error, 8.12 ± 0.25
- TTGTAATTCATTCAAATATAAAATAAATAAATATGA [CACACA_negctrl_site349] — within error, 8.28 ± 0.34
- AAATGAATTATATAATATATATAAATAAATAAATAA [CACACA_negctrl_site359] — within error, 8.46 ± 0.18
- ATTTAAAACAAAAGTAGTACGTCTAATAAATTCAAC [XGTACX_site4344] — within error, 8.45 ± 0.34
- ATATATATATATATATGTACACATAAAAAGAAAGAA [XGTACX_site1603] — higher, 10.2 ± 0.21
- ACATTATATAAAATATGTACACATAAATAAATAAAT [XGTACX_site5031] — within error, 8.73 ± 0.41
- ATTATAAGAAGGGGGGGTACATAAATATAAATGTAT [XGTACX_site5624] — higher, 10.4 ± 0.2
- TAAGAAAAATATATATGTACACATATATATATATAT [XGTACX_site8542] — higher, 9.97 ± 0.57
- TATTATAATAAAATATGTACACACATACACACATAT [XGTACX_site2360] — within error, 8.8 ± 0.33
- TATAAGAATAAAAAGGGTACATAAAATAATAATATA [XGTACX_site2355] — within error, 8.82 ± 0.38
- AAAAAAAAAAAGAAGGGTACATATTATATATAATAT [XGTACX_site6204] — within error, 8.59 ± 0.48
- AAAAAAAAAGAAAAATGTACATACATAAATATATAT [XGTACX_site5664] — the same, 8.57 ± 0.45
- ATACATATACACATATGTACATATGAAAAGAAAAAT [XGTACX_site6445] — within error, 8.94 ± 0.45
- ATATATATATATATATGTACACATATTATAAAAAAA [XGTACX_site8644] — higher, 10.2 ± 0.32
- AAATAAAGAAATATATGTACATATATATATATATAT [XGTACX_site5131] — higher, 10.4 ± 0.28
- TAAAAGAAATATACATGTACATAAATATATATATAT [XGTACX_site1276] — higher, 9.86 ± 0.2
- TTACAACAGAATGGTATTTTTTTATTTTAAAGAAAA [TGCATGCA_negctrl_site230] — within error, 8.04 ± 0.38
- ACATAATATACTATTGTGCACATATATATATATATA [GTGCAC_site9761] — higher, 10.1 ± 0.45
- AAAATGATGTTAATTACACACATCATCTCATAAACA [CACACA_site3017] — within error, 8.28 ± 0.4
- TATTTAATTACATGAACACACATTAGATATTTTTAA [CACACA_site7405] — within error, 8.14 ± 0.44
- TATATATAAAGGTGTACACATATATATATATCTGTA [CACACA_site5311] — within error, 8.45 ± 0.17
- AAAAAAAAAAAAAGGTGTACATAAGTAAATTCATAT [XGTACX_site4206] — within error, 8.7 ± 0.54
- TTCATAATAAAAAGGTGTACATATATATATATATAT [XGTACX_site2829] — higher, 10.34 ± 0.085
- ACATATATATAAAGGTGTACACATATATATATATAT [XGTACX_site4779] — higher, 10.2 ± 0.71
- ATTCATAAAAAGAGGTGTACATTAATATAATATATA [XGTACX_site8283] — within error, 8.62 ± 0.35
- AATACAATATAAAGGTGTACATATATATATATATAT [XGTACX_site68] — higher, 10.1 ± 0.48
